Screening results from PubChem BioAssay.
Sampled rows, rich in hits. Any-hit rate of the full collection: about 8.1%.
KB-3-1 tox: kills parental KB-3-1 adenocarcinoma cells | KB-3-1 viability, CellTiter-Glo ATP luminescence, 72 h | Potency, µM (titrated, usually from 46.1 µM), hits mostly cytotoxic | 1.4% of 400,000 active | AID 1347075; also: % is scaled to controls: 0 for no effect and ±100 for the full control effect; nearly all actives have a fitted effect of over 60% in size
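Cytotoxicity in the drug-sensitive parental line KB-3-1 was scored as loss of CellTiter-Glo luminescence following 72 h incubation with compound. Values come from curve fitting of normalized concentration-response data.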
ELG1 repair inh: blocks ELG1-dependent DNA repair in HEK293T cells | HEK293T ELG1-luciferase reporter, luminescence, 16 h; DNA damage induced by 5-fluorouridine | AID 504467 | Potency, µM (titrated, usually from 46.1 µM), inactives show at the top dose activity change, negative = inhibition, actives largely listed as inhibitors | 2.3% of 330,000 active; also: % is scaled to controls: 0 for no effect and ±100 for the full control effect; nearly all actives have a fitted effect of over 55% in size
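Overnight (16 hr) co-exposure of 2,000 cells/well to 5-fluorouridine and compound at 37 °C preceded detection. Luciferase was quantified via ONE-Glo luminescence; loss of signal denotes inhibition.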
KB-V1 cytotox: KB-V1 MDR subline cytotoxicity | Potency, µM (highest dose often 46.1 µM), actives largely listed as cytotoxic | 3.4% of 400,000 active | AID 1347076 | KB-V1 MDR cells viability, CellTiter-Glo, 72 h; also: % is scaled to controls: 0 for no effect and ±100 for the full control effect; nearly all actives have a fitted effect of over 60% in size
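Following 72 h at 37 degrees C with compound, KB-V1 cell viability was read by CellTiter-Glo luminescence, medium being phenol-red-free DMEM plus 10% FBS; concentration-response parameters came from normalized, curve-fitted qHTS data.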
SW480 rereplic: DNA re-replication induction in SW480 cells | SW480 DNA re-replication, Hoechst DNA content imaging, 48 h | Potency, µM (highest dose often 46.1 µM), for the others: at the highest dose re-replication activation, actives largely listed as activators | 1.8% of 340,000 active | AID 624297; also: % of control where 0% means no effect; nearly all actives have a fitted effect of over 55% in size
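Compounds, transferred as 23 nL by pin tool, were incubated with cells for 48 hr; DNA content per nucleus was then quantified by Hoechst staining and fluorescence plate imaging.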
MCF10A rerep: induces DNA re-replication in MCF 10a normal breast cells; 2.9% of 350,000 active; Potency, µM (highest dose often 46.1 µM), for the others: at the highest dose activity, positive = re-replication, hits mostly activators; MCF 10A DNA re-replication, Hoechst nuclear intensity, 48 h; also: % of control where 0% means no effect; nearly all actives have a fitted effect of over 50% in size
Active calls of the source: *; i = inactive; u = inconclusive; x = no result shown. Calls follow the shape of the dose curve; as a rule, active = well fitted curve in the direction sought with a large enough effect; inconclusive = small, poorly fitted or top-dose-only effect, or another doubt; inactive = no such curve, though single readings can be large; an effect the other way counts as inactive or inconclusive. Potency is read from the fitted curve at half-maximal effect.

SMILES | KB-3-1 tox | ELG1 repair inh | KB-V1 cytotox | SW480 rereplic | MCF10A rerep
COc1cc(-c2cc(NC=O)c3ncc(-c4cccc(C(=O)N(C)C)c4)n3c2)cc(OC)c1OC | i | x | i | x | x
O=C(Cn1c(-c2ccccc2)c[n+]2ccsc12)c1ccc([N+](=O)[O-])cc1 | 21µM* | -3% | i | 4% | 18%
COc1ccccc1-c1cc(C(F)(F)F)nc(S(=O)(=O)CCCC(=O)Nc2cc(Br)ccc2O)n1 | i | x | i | x | x
CC(=O)Nc1ccc(NC(=O)CCCN2C(=O)c3ccccc3C2=O)cc1 | i | -2% | i | 1% | 0%
Oc1ccccc1C1=Nc2ccccc2N=C(c2cccs2)C1 | i | 0% | 23µM* | 23% | u
CCCCCNC(=O)C1C(=O)Nc2ccccc2C(=O)N1c1ccc(OC)cc1 (configuration not stated) | i | x | i | x | x
O=C(NCCSCc1cccc(Cl)c1)C1CCN(S(=O)(=O)Cc2ccccc2)CC1 | i | x | i | x | x
N#Cc1ccccc1OCC(=O)N1CCN(c2ccccc2)CC1 | i | x | i | x | x
O=C(NCC1CCN(Cc2cccc(Cl)c2)CC1)Nc1ccc(Cl)cc1 | i | -4% | u | 18% | 22%
COc1ccc(OC)c(C(=O)CSc2nnc(C3CC3)n2C2CC2)c1 | 16µM* | x | i | x | x
COCCCNC(=O)CCn1c(=O)c2ccccc2n(CC(=O)Nc2c(C)cc(C)cc2C)c1=O | i | x | i | x | x
Cc1ccc(NC(=O)CN(C)S(=O)(=O)c2cccs2)cc1F | u | u | 15µM* | 1% | 5%
CC(OC(=O)c1ccccc1NCCO)C(=O)NC1CCCCC1C (configuration not stated) | i | 5% | 9.2µM* | 4% | 6%
CC(C)N(C)Cc1nnnn1CC(=O)N(C)Cc1ccc(F)cc1 | i | -21% | i | 9% | 4%
CC(C)C[C@H]1CN(CCCC[C@H]2CNC(=O)C(=O)N2CCc2ccccc2)C(=O)C(=O)N1Cc1ccccc1 | i | x | i | x | x
COc1ccc(CCNC(=O)c2cc(-c3cc(Cl)cc(Cl)c3)oc2C)cc1 | i | 6% | i | 11% | u
CCOc1ccc(C(=O)Nc2cccc(OCc3cc(=O)n4cc(C)sc4n3)c2)cc1 | i | x | i | x | x
COC(=O)C1=C(O)C(C(=O)OC)C(c2ccc(C)cc2)C(C#N)(C#N)C1c1ccc(C)cc1 (configuration not stated) | 7.3µM* | u | u | u | u
CN(C(=O)COC(=O)CCc1c[nH]c2ccccc12)c1ccccc1 | i | 7% | u | -16% | 1%
Cc1ccc(C(=O)CN(Cc2ccccc2)C2=NCCS2)cc1 | i | 7% | 16µM* | 12% | 5%
COCCn1c(SCc2nc3scc(-c4ccc(Cl)cc4)c3c(=O)[nH]2)nnc1-c1cccc(C)c1 | 21µM* | 23µM* | 5.2µM* | u | u
O=C1CCN(Cc2ccccc2)CCN1[C@H](CO)Cc1ccccc1 | i | -12% | u | 5.2µM* | -35%
CN1CCc2c(OCC(=O)NC3CCCCC3)cccc2C1=O | i | -5% | i | -16% | -2%
CCc1nn(C(C)C(=O)N2CCN(c3cccc(C(F)(F)F)c3)CC2)c(=O)c2cc3occc3n12 (configuration not stated) | 13µM* | x | 8.2µM* | x | x
COc1ccc(CCn2c(-c3ccco3)nc3ccccc3c2=O)cc1OC | i | 10µM* | u | 9% | u
SMILES | KB-3-1 tox | ELG1 repair inh | KB-V1 cytotox | SW480 rereplic | MCF10A rerep
O=c1c(-c2ccc([N+](=O)[O-])cc2)coc2c(O)c(O)ccc12 | i | u | u | 13µM* | 7%
CC1=C(C(=O)OC(C)C)C(c2cccc([N+](=O)[O-])c2)C(C(=O)OC2CN(C(c3ccccc3)c3ccccc3)C2)=C(N)N1 (configuration not stated) | x | x | x | u | 21µM*
COc1ccccc1-c1nn2c(C(F)(F)F)nnc2s1 | u | 23% | 7.3µM* | 3% | 2%
Cc1nc2ccc(S(=O)(=O)NCC(=O)N3CCN(c4ccccc4)CC3)cc2s1 | i | 23µM* | i | 8% | 2%
CC(=O)N1CC(C)Sc2ccc(S(=O)(=O)NCCc3ccc(C)cc3)cc21 (configuration not stated) | i | u | i | -29% | u
N=c1c(C(=O)NC2CCCCC2)cc2c(=O)n3ccccc3nc2n1Cc1ccccc1 | i | -7% | i | 9.2µM* | 2.6µM*
OC[C@H]1O[C@H](c2nc(-c3nc(-c4cccc(-n5cccc5)c4)no3)cs2)C[C@@H]1O | i | x | i | x | x
O=C(CN1CCN(S(=O)(=O)c2ccc(Br)s2)CC1)NCC1CCCCC1 | i | x | i | x | x
C[C@@H]1CN(C(=O)c2cc(COc3cccc(C(F)(F)F)c3)on2)C[C@H](C)O1 | x | 15µM* | x | -8% | u
Cc1[nH][nH]c(=O)c1N=Nc1ccccc1Cl | u | 17% | u | -11% | 2%
C[n+]1ccn(CC(=O)c2cccs2)c1 | i | -2% | i | 13% | 1%
CCOc1ccc(S(=O)(=O)N(CC)CC)cc1N | i | 14% | i | -64% | 3%
CCOc1ccc(-c2cnc(NCc3cccc(Cl)c3)n2C)cc1 | i | x | i | x | x
COc1ccccc1NC(=O)CN(Cc1ccco1)C(=O)c1cncc(Br)c1 | i | -12% | u | -15% | 2%
CN(C)S(=O)(=O)Oc1cccc(C(=O)Nc2ccccc2Cl)c1 | i | u | i | -12% | -2%
Cc1ccc(Nc2nc(N)nc(CN3CCN(C)CC3)n2)cc1C | x | 12% | x | x | x
CC(S(=O)(=O)c1ccccc1)S(=O)(=O)c1ccccc1 | i | x | i | x | x
CCCCc1c(-c2ccccc2OC)ncn1CCc1cccc(F)c1 | u | x | 16µM* | x | x
Clc1ccc2ccc3cccnc3c2n1 | i | 7% | i | 20% | 0%
Cc1ccc(NC(=O)c2ccc(F)cc2)cc1S(=O)(=O)N1CCCCCC1 | i | 16µM* | i | -11% | u
O=C(CSc1nnnn1-c1ccc2c(c1)OCCO2)Nc1nc2c(s1)CCCC2 | i | 21µM* | 16µM* | -15% | 2%
c1cc(-c2nnc3n2CCCCC3)ccn1 | i | 5% | i | -1% | 0%
C[C@H]1OC(OC2C(O)[C@@H](O)C(OC3C(O)[C@@H](O)C(O)O[C@@H]3CO)O[C@@H]2CO)[C@H](O)C(O)C1N[C@H]1C=C(CO)[C@@H](O)[C@H](O)C1O (some centres not stated) | x | x | x | -6% | -4%
COC(=O)Cn1c(=NC(=O)c2ccc(S(=O)(=O)N3CCc4ccccc4C3)cc2)sc2cc(OC)ccc21 | i | u | u | 1% | u
